# Measured values as given in PubChem BioAssay (NCI).
# About 83,000 compounds went through this panel and 20% of them were active in at least one assay; those are over-represented in the sample as a whole.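 A percent growth of 40 corresponds to 60% growth inhibition; 0 means no net growth; -100 means all cells died. Active threshold: below 10.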 Values without a mark were called inactive. The source made the active and inactive calls.
# What was measured:
# Experiment in all cases: NCI-60 one-dose screen, 48 h (100 = growth as untreated, 0 = no growth, -100 = all killed)
# Conditions in all cases: 10 µM unless noted
# SK-MEL-2 melanoma = tested on: SK-MEL-2 melanoma
# EKVX NSCLC = tested on: EKVX NSCLC
# SN12C renal = tested on: SN12C renal
# UO-31 renal = tested on: UO-31 renal
# TK-10 renal = tested on: TK-10 renal
# CAKI-1 renal = tested on: CAKI-1 renal
# A498 renal = tested on: A498 renal
# CCRF-CEM leukemia = tested on: CCRF-CEM leukemia
# MOLT-4 leukemia = tested on: MOLT-4 leukemia
# ACHN renal = tested on: ACHN renal
SMILES,growth (SK-MEL-2 melanoma),growth (EKVX NSCLC),growth (SN12C renal),growth (UO-31 renal),growth (TK-10 renal),growth (CAKI-1 renal),growth (A498 renal),growth (CCRF-CEM leukemia),growth (MOLT-4 leukemia),growth (ACHN renal) [%]
C=CC(=O)OC1CCC(C(C)(C)CC)CC1 (stereo unspecified),108%,117%,103%,83.9%,101%,115%,87.2%,106%,107%,–
Cc1ccc([N+](=O)[O-])c(C)n1,120%,97.2%,106%,74.1%,117%,–,79.8%,96.4%,115%,–
CC(C)(C)NCCC(O)c1cc(C(F)(F)F)nc2c(C(F)(F)F)cccc12 (stereo unspecified),102%,86.7%,84.7%,45.7%,82.9%,75.4%,33.3%,94.5%,89.6%,–
CCCCN(C(=O)CC)c1ccccc1,108%,97%,99.3%,86.7%,97.2%,101%,83.3%,-8.28% (active),–,–
CC(=O)OCC1CCC(COC(C)=O)CC1 (stereo unspecified),89.8%,94.3%,110%,91.9%,89.1%,–,109%,115%,93.1%,–
Cc1ccc(Cc2ccc(C)cc2)cc1,99.6%,94.9%,110%,81.1%,107%,99.8%,93.2%,–,97.2%,–
CCOC(=O)/C(O)=C(\C=N\C(=S)Nc1ccc(Cl)c(Cl)c1)C(=O)OCC,116%,82.8%,93.4%,70.9%,117%,89.2%,101%,97.7%,76.5%,–
CN1CCN(C(=S)S)CC1,114%,106%,108%,98.4%,111%,99.5%,118%,89%,105%,–
Cc1cc(C)cc(OCC(=O)O)c1,91.4%,101%,99.1%,86.9%,97.8%,–,105%,132%,–,–
O=S(Cc1ccccc1)/C(=C/NC(=S)Nc1cc(Cl)ccc1Cl)c1ccccc1 (stereo unspecified),101%,99.3%,98.5%,83.9%,107%,97.1%,101%,99.6%,–,–
C=CCNC(=S)N/C=C(/C(=O)c1ccccc1)c1ccccc1,120%,106%,93.6%,95.3%,107%,101%,98%,101%,99.2%,–
CCOC(OCC)C(=O)c1ccccc1,88.8%,109%,–,82.6%,84.1%,107%,94%,99.8%,–,99.3
NNC(=O)N/N=C1\C(=O)N(c2nccs2)C(=O)C(=O)C1c1nc2ccccc2s1 (stereo unspecified),98.4%,84.8%,–,75.5%,114%,96.7%,98.3%,–,–,109
CSc1cnc2ccccc2n1,86%,103%,94.4%,78.4%,94.1%,97%,105%,113%,107%,–
Nc1nc(N)nc(N2CCCCC2)n1,100%,107%,102%,87.4%,91.6%,104%,89.6%,–,107%,–
CN(C)c1ccc2c(N(C)C)cc(N(C)C)nc2c1,143%,75.8%,83.1%,50.3%,104%,68.6%,78.9%,–,80.3%,–
O=C(NCc1ccco1)Nc1cccc2c(NC(=O)NCc3ccco3)cccc12,78.2% [100 µM],116% [100 µM],33.9% [100 µM],103% [100 µM],131% [100 µM],100% [100 µM],110% [100 µM],44.7% [100 µM],59.1% [100 µM],–
Cc1ccc(NCN2C(=O)c3ccccc3C2=O)c(C)n1,124%,106%,111%,87.3%,119%,105%,88.7%,–,104%,–

SMILES,growth (SK-MEL-2 melanoma),growth (EKVX NSCLC),growth (SN12C renal),growth (UO-31 renal),growth (TK-10 renal),growth (CAKI-1 renal),growth (A498 renal),growth (CCRF-CEM leukemia),growth (MOLT-4 leukemia),growth (ACHN renal) [%]
COC1OC(COC(C)=O)C(OC(C)=O)C(OC(C)=O)C1OC(C)=O (stereo unspecified),101%,93%,101%,99.3%,104%,–,88.8%,95.9%,96.3%,–
N#C/C(=C\c1ccc2c(c1)OCO2)c1ccccc1,76.5%,80.9%,89.3%,76.7%,–,58.9%,62.7%,75.3%,–,93.6
OC(CCN1CCCCC1)(c1ccccc1)c1ccccc1,110%,98.9%,108%,75.4%,113%,92.6%,100%,103%,102%,–
Cc1ccccc1NC(=O)Oc1ccc(Cl)cc1C(=O)c1ccccc1,92.6%,96.8%,–,49.1%,113%,91.7%,107%,96.5%,86.3%,–
COc1ccc(C2CCCCC2=O)cc1 (stereo unspecified),119%,102%,–,96.7%,–,105%,99.7%,106%,97.9%,98.7
O=C(CCCl)OCCOc1ccccc1,104%,109%,–,88.5%,100%,102%,89%,–,92.1%,106
O=C(Nc1c(Cl)cc(Cl)cc1Cl)ON=C1CCCCC1,107%,105%,–,90.2%,100%,97.2%,105%,–,109%,102
Clc1ccc(C(SCc2ccccc2)SCc2ccccc2)cc1,103%,89.9%,–,90%,104%,85%,81.3%,83.4%,84.9%,101
O=C1C=Cc2ccccc2/C1=C/c1[nH]c(=O)[nH]c1O,22.9%,69.6%,–,52.5%,65.2%,68.7%,32.7%,24.3%,43%,55.3
Cc1ccc(C)c2c1CCC2=O,122%,–,102%,90.6%,105%,95.9%,56.8%,-32.7% (active),121%,102
CCOC(=N)CC(=O)Nc1cccc(C)c1Cl,118%,109%,–,70.5%,113%,93.7%,120%,109%,–,–
c1ccc(-c2ccc3ccccc3c2)cc1,76.6%,103%,–,85.2%,97.7%,97.9%,84%,99.6%,80.8%,88.9
NNC(=O)CCCCl,105%,98.6%,–,90.5%,111%,107%,117%,112%,120%,114
Nc1ncnc(Nc2ccc(C(F)(F)F)cc2)n1,103%,99.7%,–,97.8%,109%,93.2%,–,116%,96.6%,98.2
CCOC(=O)Nc1nccs1,111%,99.4%,–,88.1%,104%,103%,99.9%,–,110%,104
CC(=O)Nc1ccc(O)c(C)c1,104%,112%,–,95.1%,93.2%,97.5%,–,95.4%,85.2%,99.4
CC(=O)OC/C(C)=C\CC(C)COC(C)=O (stereo unspecified),113%,–,99.6%,87.7%,112%,96.3%,95.7%,96.9%,111%,96.9
